Cardiac RTF inh: cardiac RTF calcium desensitization; AID 493244; 340,000 tested, 0.12% active; inhibition, % at 7.15 µM; IANBD-labeled cardiac RTF, Ca2+ fluorescence;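 active means inhibition above the mean inhibition of all tested compounds plus 3 SD, cut at about 17% in these data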;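 further: assay run at fixed EC70 calcium of 1.6 mM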
ANO1 activ: activators or potentiators of mouse TMEM16A chloride channel; AID 623877; B-score at 10 µM; HEK293 TMEM16A/YFP-H148Q/I152L, iodide quench fluorescence; active compounds read low; 340,000 tested, 0.3% active;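 active means fluorescence-ratio B-score plate-corrected deviation score at least 3 library SD below zero, with starting fluorescence score within 5 deviations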;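 further: channel opened by trigger with iodide after compound preincubation; score built on the fluorescence ratio of max minus min over baseline; more negative score means more quench and so TMEM16A activation or potentiation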
Target sequence (Q8BHY3 whole entry, looked up): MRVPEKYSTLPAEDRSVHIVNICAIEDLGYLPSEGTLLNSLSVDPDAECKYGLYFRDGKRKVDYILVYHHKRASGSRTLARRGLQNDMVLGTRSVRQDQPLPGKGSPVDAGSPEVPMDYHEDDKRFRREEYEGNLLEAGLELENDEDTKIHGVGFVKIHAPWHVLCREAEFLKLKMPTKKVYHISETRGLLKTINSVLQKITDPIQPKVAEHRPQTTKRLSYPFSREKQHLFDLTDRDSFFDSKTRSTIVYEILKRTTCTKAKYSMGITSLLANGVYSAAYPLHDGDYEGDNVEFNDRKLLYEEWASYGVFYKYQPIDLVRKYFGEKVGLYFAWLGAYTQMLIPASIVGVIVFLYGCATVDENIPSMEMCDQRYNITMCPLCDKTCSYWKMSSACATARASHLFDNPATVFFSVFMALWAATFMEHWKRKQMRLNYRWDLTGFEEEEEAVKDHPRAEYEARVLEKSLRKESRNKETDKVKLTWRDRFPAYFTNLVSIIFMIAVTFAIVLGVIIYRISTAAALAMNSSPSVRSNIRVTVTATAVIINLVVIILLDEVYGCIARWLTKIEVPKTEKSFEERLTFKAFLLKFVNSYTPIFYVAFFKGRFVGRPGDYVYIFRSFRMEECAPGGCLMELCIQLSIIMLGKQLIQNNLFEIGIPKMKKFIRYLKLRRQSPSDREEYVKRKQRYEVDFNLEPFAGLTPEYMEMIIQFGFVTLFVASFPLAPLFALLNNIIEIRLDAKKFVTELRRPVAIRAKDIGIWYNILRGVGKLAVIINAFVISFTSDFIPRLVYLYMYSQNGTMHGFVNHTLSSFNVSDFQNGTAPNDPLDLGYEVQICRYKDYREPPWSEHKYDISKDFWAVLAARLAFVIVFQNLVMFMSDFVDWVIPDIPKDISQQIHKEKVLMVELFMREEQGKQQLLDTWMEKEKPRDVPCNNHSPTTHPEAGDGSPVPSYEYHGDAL
RTF Ca sens act: cardiac RTF calcium sensitization; P19429+P45379; IANBD-labeled TnC RTF fluorescence at EC20 calcium; 0% EC20 calcium, 100% full calcium; activation, % at 7.2 µM; 340,000 tested, 0.24% active;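 active means activation above the mean over all tested compounds plus 3 SD, cut at about 30% in these data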;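 further: rise in fluorescence read as greater calcium sensitivity of cardiac thin filaments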
CRFBP-R2 agonist: agonists of human CRF-binding protein/CRF-R2 receptor complex | 350,000 tested, 0.46% active | HEK293 CRF-R2/CRF-BP, calcium dye fluorescence (FLIPR); percent of saturating CRF peptide response | activation, % at 13.2 µM | AID 588473;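 active means activation of at least 50%, plus an integration ratio under a set limit after plate pattern correction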;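 further: plate controls were neutral control wells without compound for no effect and CRF at EC100 for full effect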
CRFR2-BP antag: CRF-BP/CRF-R2 complex antagonism; HEK293 CRF-R2/CRF-BP, CRF-induced calcium fluorescence; inhibition, % at 11.8 µM; 350,000 tested, 0.59% active; AID 588475;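 active means inhibition of the ligand-induced calcium signal above about 50% at the single tested concentration, limit read from the data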
TMEM16A inh: blocks the mouse calcium-activated chloride channel TMEM16A; HEK293 TMEM16A/YFP iodide influx fluorescence, ionomycin; normalized B-score (activity score, 25-100; higher = stronger inhibition) at 10 µM; 310,000 tested, 1.2% active; AID 588511;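 active means ratio plate-corrected score three or more library SD toward inhibition, starting fluorescence score within five deviations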;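 further: score derived from kinetic fluorescence span divided by baseline fluorescence per well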
Active calls of the source: *; i = inactive; x = not tested or not shown. Only some compounds are listed: those with a hit (about 2.4% of all), similar ones and a draw of the others.

SMILES	Cardiac RTF inh	ANO1 activ	RTF Ca sens act	CRFBP-R2 agonist	CRFR2-BP antag	TMEM16A inh
COc1ccccc1C(=O)NNC1=C(C(=O)C(F)(F)F)CCC1	4	i	-2	62*	28	i
O=C(CN1C(=O)NC2(CCSC2)C1=O)NCc1ccccc1 (stereo not drawn)	6	i	-5	1	-11	i
O=[N+]([O-])c1ccc(N/N=C/c2c[nH]c3ccccc23)cc1	-18	i	15	180*	-226	i
Cc1cc(=O)oc(C)c1C(=O)Nc1ccc2ncccc2c1	-32	i	74*	78*	-64	i
O=c1c2[nH]c3ccccc3c2ncn1Cc1ccco1	5	i	8	-2	5	i
COc1ccc(-c2csc(=NCCO)n2-c2ccccc2)cc1	-2	i	-1	3	13	25*
CN(NC(=O)c1ccccc1)C1=NS(=O)(=O)c2ccccc21	-1	i	-1	-2	-3	i
Clc1ccc(CN2CCN(c3ncnc4scc(-c5cccs5)c34)CC2)cc1	-1	i	4	-1	-42	25*
CCc1ccc2oc(=O)cc(CN(C)Cc3ccccc3)c2c1	-1	i	-7	0	7	100*
CCc1nnc(NC(=O)C2Cc3ccccc3CN2S(=O)(=O)CC)s1 (stereo not drawn)	-11	i	-1	-1	-6	i
COc1ccccc1C(c1nnnn1C(C)(C)C)N1CCN(Cc2ccncc2)CC1 (stereo not drawn)	0	x	-2	-2	17	i
COc1ccc(-c2csc(NC(=O)c3ccccc3NS(=O)(=O)c3ccc(F)c(F)c3)n2)cc1	-8	i	-1	43	84*	100*
Cc1ccc(Cn2nnc3c(=O)[nH]c(C4CCCN(C(=O)Nc5ccc(F)cc5F)C4)nc32)cc1 (stereo not drawn)	-1	i	-16	-2	-18	i
COC1=CC(=Cc2c(N)n3nc(CC(=O)N4CCOCC4)sc3nc2=O)C=C(OC)C1=O	-8	i	12	151*	-109	i
O=C(Nc1ccc(Cl)c(S(=O)(=O)Nc2ccccc2Cl)c1)c1cccs1	-7	i	5	3	9	25*
N#C/C(=C/c1ccc(N2CCCCCC2)o1)c1ccc(Cl)cc1	-42	i	36*	21	0	i
CCCCNC(=O)CNC(=O)c1cccs1	-14	i	-2	0	12	i
O=C(Nc1nc(-c2ccccc2)cs1)C1CCCO1 (stereo not drawn)	-2	i	4	-1	9	i
O=C(CCN1CCCCC1=O)NC1CCCN(Cc2ccc(Cl)cc2)C1 (stereo not drawn)	-7	i	4	0	89*	i
Cc1c(Cl)sn(-c2ccc(Cl)cc2)c1=O	-8	-14*	-2	0	-27	x
COc1ccc(NC(=O)CN2CCC3(O)CCCCC3C2c2cc(OC)ccc2OC)cc1 (stereo not drawn)	-4	i	-1	-1	51*	i
COc1cccc(C(=O)NCCNC(=O)c2ccco2)c1	8	i	-2	3	-1	i
N#CCCn1nc(-c2ccccc2)cc1Nc1ccccc1NC(=O)C(F)(F)F	-4	i	6	-1	-16	i
COC(=O)C1=C(N)Oc2cc(C)n(Cc3ccncc3)c(=O)c2C1c1cccnc1 (stereo not drawn)	5	-15*	12	-2	13	i
COc1cc(CC(=O)Nc2ccc(S(=O)(=O)N(C)C)cc2)cc(OC)c1OC	-7	i	2	3	17	i
SMILES	Cardiac RTF inh	ANO1 activ	RTF Ca sens act	CRFBP-R2 agonist	CRFR2-BP antag	TMEM16A inh
CCOc1ccc(S(=O)(=O)Nc2ccccc2C(=O)N(C)C2CCN(C)CC2)cc1	-1	x	-3	2	1	x
COc1cccc(NC(=O)c2nc3ncccn3n2)c1	3	-5.4*	4	-1	-6	i
N#C/C(=C\c1ccc(N2CCOCC2)o1)C(=O)NCC1CCCO1 (stereo not drawn)	-78	i	53*	45	-14	i
C=CCN1C(=O)c2ccc(C(=O)N3CCN(S(=O)(=O)c4ccccc4Br)CC3)cc2C1=O	-12	i	1	1	-6	i
CCCCn1c(N)c(N(CC(C)C)C(=O)CCNC(=O)c2ccc([N+](=O)[O-])cc2)c(=O)[nH]c1=O	1	i	-4	0	-6	x
CCCCCNC1=CC(=O)CC(c2ccccc2)C1 (stereo not drawn)	-3	i	0	-1	81*	i
Cc1cccc2cc3c(N)c(C#N)sc3nc12	-3	i	4	20	-65	i
COc1ccc2nc(N=NC3=C(O)CC(C)(C)CC3=O)sc2c1	3	i	-8	0	50*	i
Cc1ccnc(Cc2ccccc2)n1	-4	i	3	0	-3	i
CN(CC1CCCO1)S(=O)(=O)c1ccc(C(=O)Nc2nc(-c3ccccn3)cs2)cc1 (stereo not drawn)	5	i	0	4	-24	25*
CCOc1ccc(C2OCCC(C)O2)cc1OC (stereo not drawn)	2	i	-6	0	-10	x
CC(C)OC(=O)CC(=O)CSc1nc2c(c(-c3cccs3)c1C#N)CCC2	-7	i	-1	8	-32	i
CCOc1ccccc1N1CCN(CC(=O)NCCc2ccc(S(N)(=O)=O)cc2)CC1	-16	-5.5*	7	1	-4	i
CCSc1nnc(N2C(=O)C(O)=C(C(=O)c3ccco3)C2c2cccc(OC)c2)s1 (stereo not drawn)	-9	-6.9*	7	3	-2	i
Cc1nnc2n(Cc3ccccc3)c(=O)c3c4c(sc3n12)COC(C)(C)C4	-5	i	-5	-2	87*	i
O=C(c1ccco1)N1CCN(Cc2cccc3ccccc23)CC1	-1	i	-2	0	-7	i
CCc1ccc2[nH]c(C(=O)Nc3ccc4c(c3)OCO4)cc2c1	0	i	4	-5	69*	i
Nc1ccc2c(c1)COc1ccccc1O2	-8	i	5	1	12	i
Cc1ccccc1NC(=O)OCc1cccnc1Sc1ccc(Cl)cc1	3	i	4	2	4	i
O=C(Nc1ccc(OCC(F)(F)C(F)F)c(C(F)(F)F)c1)c1ccccc1	-5	i	-14	1	1	i
CCN(c1ccccc1)S(=O)(=O)c1cc(NC(=O)CSc2n[nH]c(=O)[nH]c2=O)ccc1Cl	-10	i	-4	4	111*	i

Assay outcomes (PubChem BioAssay)
